Out of some 310,000 compounds screened, about 14,000 (4.5%) showed an effect of 50% or more. Effects have a minus sign here. Only a selection was taken, and strong results are over-represented in it overall.
molecular target: human ether-à-go-go-related gene (hERG) potassium channel (human, UniProt Q12809); assay: primary screen, population patch clamp on CHO cells stably expressing hERG; higher = less effect of the substance
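Note: peak tail current of the secondary pulse compared with the same well before compound.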

human ether-à-go-go-related gene (hERG) potassium channel, sequence (Q12809 whole entry, looked up): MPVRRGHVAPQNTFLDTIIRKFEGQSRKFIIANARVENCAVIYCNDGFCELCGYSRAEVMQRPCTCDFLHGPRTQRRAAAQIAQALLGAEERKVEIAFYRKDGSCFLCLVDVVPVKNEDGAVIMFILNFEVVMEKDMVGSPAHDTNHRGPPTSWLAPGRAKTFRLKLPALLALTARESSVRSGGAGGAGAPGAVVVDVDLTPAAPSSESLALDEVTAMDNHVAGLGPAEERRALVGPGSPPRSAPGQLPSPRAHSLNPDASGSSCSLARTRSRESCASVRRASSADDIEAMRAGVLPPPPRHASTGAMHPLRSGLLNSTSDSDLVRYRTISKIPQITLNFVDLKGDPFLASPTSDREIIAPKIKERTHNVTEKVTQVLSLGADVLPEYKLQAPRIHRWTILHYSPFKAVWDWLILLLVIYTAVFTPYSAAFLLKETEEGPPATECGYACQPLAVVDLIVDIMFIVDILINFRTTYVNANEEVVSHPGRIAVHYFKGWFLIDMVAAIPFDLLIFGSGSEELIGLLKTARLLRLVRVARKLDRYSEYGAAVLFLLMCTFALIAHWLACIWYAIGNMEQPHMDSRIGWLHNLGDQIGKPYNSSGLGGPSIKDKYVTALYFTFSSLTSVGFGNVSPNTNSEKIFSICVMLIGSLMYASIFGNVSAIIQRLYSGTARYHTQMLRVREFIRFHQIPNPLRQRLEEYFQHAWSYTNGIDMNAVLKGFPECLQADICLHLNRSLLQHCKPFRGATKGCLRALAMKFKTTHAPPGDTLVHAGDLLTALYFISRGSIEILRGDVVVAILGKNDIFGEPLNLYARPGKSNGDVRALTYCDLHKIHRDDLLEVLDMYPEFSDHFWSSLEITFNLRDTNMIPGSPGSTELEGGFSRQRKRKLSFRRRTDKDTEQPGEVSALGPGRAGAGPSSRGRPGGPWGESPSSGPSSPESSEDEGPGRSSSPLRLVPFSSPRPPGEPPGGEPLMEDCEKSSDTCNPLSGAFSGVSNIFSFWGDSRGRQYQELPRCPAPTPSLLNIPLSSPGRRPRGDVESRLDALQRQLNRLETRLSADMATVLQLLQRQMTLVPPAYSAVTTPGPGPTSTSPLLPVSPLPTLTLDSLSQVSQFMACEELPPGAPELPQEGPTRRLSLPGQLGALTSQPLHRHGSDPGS

SMILES | hERG current change (%, negative = inhibition) at 10uM [%]
O=c1c2ccccc2nc2c3ccccc3c(NCCO)nn12 | -7.34
CCOC(=O)C1=C(CN2CCN(C(=O)c3ccco3)CC2)NC(=O)NC1c1ccc(Cl)cc1 (stereo not shown) | -35
C[n+]1ccn(CC(=O)c2ccc(Cl)cc2)c1.[Br-] | -3.61
CCC(=O)n1nc(-c2ccc(Cl)cc2)nc1N | 3.71
O=C(CCN1C(=O)C2C3CCC(C3)C2C1=O)OCC(=O)c1ccccc1 (stereo not shown) | 9.98
CN(C)S(=O)(=O)Nc1cc(Cl)cc(Cl)c1 | -0.782
Cc1ccc(S(=O)(=O)Nc2ccc(Cl)cn2)cc1C | 15
CSc1nnc(NC(=O)c2ccc(C)c(S(=O)(=O)N3CCOCC3)c2)s1 | 0.594
O=C(CN(C1CCCCC1)S(=O)(=O)c1ccc(F)cc1)NCc1ccncc1 | -41.9
O=C(O)C(=O)O.c1ccc(-c2ccccc2OCCN2CCCCC2)cc1 | -45.9
CC(C)(C)CN1CCN(Cc2nc(-c3ccc(F)cc3)cs2)CC1CCO (stereo not shown) | -62.5
CCn1c(SCC(=O)Nc2nc(C)cs2)nnc1-c1ccco1 | -50.8
Cn1cc(C(=O)N2CCN(c3cccc(Cl)c3)CC2)c(=O)c2cc(S(=O)(=O)N3CCOCC3)ccc21 | -17.6
Cn1nnnc1SCC(=O)NCc1ccc2c(c1)OCO2 | 31.4
CCCCCCC(=O)N/N=C/c1ccc(Br)cc1 | 1.25
COc1cc(CN2CCN(C3CCC3)CC2CCO)cc(OC)c1 (stereo not shown) | 8.54
Cl.NS(=O)(=O)c1ccc(CCNCc2cccnc2)cc1 | 18.4
COc1cc(OC)c(C(=O)OCC(=O)c2cc(C)n(CC3CCCO3)c2C)cc1OC (stereo not shown) | 13.3
OCCC1CN(Cc2cccc(C(F)(F)F)c2)CCN1Cc1ccccc1 (stereo not shown) | -46.2
Cc1cc(C)cc(N(CC(=O)Nc2ccc(C)cc2Cl)S(=O)(=O)c2c(C)[nH]c(=O)[nH]c2=O)c1 | -7.63
COc1ccc(NC(=O)c2oc3ccccc3c2NC(=O)C(C)(C)C)cc1 | 11.3
O=C(COc1ccc(-c2ccccc2)cc1)NNC(=O)Nc1ccccc1 | -2.73

SMILES | hERG current change (%, negative = inhibition) at 10uM [%]
N#CCCN(C(=O)COC(=O)COc1ccccc1Cc1ccccc1)c1ccccc1 | 15
Cl.N=c1sccn1CC(=O)N1N=C(c2ccc(Cl)cc2)CC1c1ccco1 (stereo not shown) | -79.5
CC(C)CCNC(=O)c1cc(-c2ccco2)nc2ccccc12 | 6.45
COc1ccc(-c2cc(C(=O)Nc3ccccc3F)on2)cc1 | 23.3
COc1ccccc1N1CCN(c2ncnc3sc(C)c(-c4ccccc4)c23)CC1 | 14.2
[N-]=[N+]=CC(=O)CNC(=O)[C@@H](Cc1ccccc1)N1C(=O)c2ccccc2C1=O | 6.66
CCc1ccc(-c2cc3c(=O)n(CC(=O)NCCCN4CCC(Cc5ccccc5)CC4)nc(C)n3n2)cc1 | 2.48
O=C(CN1CCN(C(=O)c2c(F)cccc2F)CC1)Nc1ccccc1F | -11.3
CCOC(=O)c1c(NC(=O)C[n+]2ccc(Cc3ccccc3)cc2)sc(C)c1C.[Cl-] | -43.5
COc1cnc(-c2ccccn2)nc1Oc1ccc(C(C)(C)C)cc1 | -2.72
O=C(O)C(=O)O.O=C(c1ccccc1)c1ccc(OCC(O)CNCc2ccc(F)cc2)cc1 (stereo not shown) | -68.2
O=C(COc1ccccc1)NNc1nc2c(F)cc(F)cc2s1 | -62.6
CCC(C)NC(=O)Cn1cc2c(n1)CCC(C)C2 (stereo not shown) | 13.8
Brc1cccc(-c2nnc3sc(CNCc4ccco4)cn23)c1 | -60.3
O=C(CSc1c(Cl)cccc1Cl)N1CCC(c2nc3ccccc3s2)CC1 | -0.729
COC(=O)C1=NN(c2ccc(C)cc2)C2(S1)SC(C(C)=O)=C(C)N2c1ccccc1 (stereo not shown) | -10
CCOC(=O)c1ccccc1NC(=O)c1cccc2c1C(=O)N(C1CCN(C(=O)OCC)CC1)C2 | -30.4
Cc1cc(SCC(=O)OCC(=O)N(C)C2CCS(=O)(=O)C2)c(C)cc1Br (stereo not shown) | -73.1
CC(C)Oc1ccc(C(CC(=O)N(C)CCC#N)c2ccc(F)cc2)cc1 (stereo not shown) | -59.2
Clc1ccc(N2CCN(c3ncnc4c3oc3ccccc34)CC2)cc1 | 4.58
COc1ccccc1C(=O)Nc1ccc2c(c1)nc(CN1CCCCC1)n2C | -21.8
COC(=O)c1cc(=O)n(Cc2cccs2)c(=Nc2ccccc2)s1 | -0.229

SMILES | hERG current change (%, negative = inhibition) at 10uM [%]
CCCN(CCC)CCNC(=O)CCC(=O)Nc1ccc2nc(N3CCN(C)CC3)cc(C)c2c1 | 17.7
Cn1cnc2cc(NC(=O)c3ccc(Cl)cc3)ccc21 | -18.9
O=C(O)c1ccc(C(=O)O)c(C(=O)c2ccccc2)c1 | 1.72
O=C(CCCn1c(=O)[nH]c2cc(Cl)ccc2c1=O)NCCCN1CCN(c2ccc(F)cc2)CC1 | -64.9
COc1ccc(-c2nn(-c3ccccc3)cc2/C=N/NC(=O)c2ccc(Br)o2)cc1 | -0.138
Cn1c(=O)[nH]c(=O)c2c1nc(N1CCCCC1)n2CC(O)COc1ccc([N+](=O)[O-])cc1 (stereo not shown) | -69.8
COc1ccc(C(=O)NNC(=O)CN2CCC(n3nnc4cc(C)ccc43)CC2)cc1 | -15
COC(=O)c1ccc(N2CCN(C)CC2)c(NC(=O)COc2cccc(C)c2)c1 | -18.9
CC(C)(C)C(=O)N1CCN(c2ccc(NC(=O)c3ccc([N+](=O)[O-])o3)cc2)CC1 | 10.2
Cc1cc(C)n2nc(CC(=O)NC3CCCCCC3)nc2n1 | 5.03
Cc1ccc(C(C)C)c(OCC(=O)Nc2ccc3c(c2)nc(CN2CCCC2)n3C)c1 | -76.2
CCOC(=O)Cc1csc(NC(=O)c2cc(=O)c3ccccc3o2)n1 | -12.3
COc1ccc(CN2CCc3ccc(NC(=O)CCc4ccccc4OC)cc3C2)c(O)c1 | -35.2
O=C(C1=C[C@@H](c2csc3ccccc23)C[C@@H](OCCCCO)O1)N1CCN(Cc2ccc3c(c2)OCO3)CC1 | -11
CCOC(=O)C1CCN(C(=O)c2cc(S(=O)(=O)N3CCCCCC3)ccc2OC)CC1 | -50.8
COc1ccccc1-c1noc(Cn2cc(S(=O)(=O)N3CCCC3)ccc2=O)n1 | -3.72
COc1ccc(OC)c(Nc2nnc(C)c(=O)[nH]2)c1 | 6.27
Cc1nnc(NC(=O)c2ccccc2Br)s1 | -1.65
CCn1cc(/C=C/C(=O)Nc2ccc(C)cc2Br)cn1 | -30.7
CCOC(=O)C1CCCN(C(=O)CCC(=O)Nc2ccc3nc(N4CCOCC4)cc(C)c3c2)C1 (stereo not shown) | -23.7
CCS(=O)(=O)N1CCCC(C(=O)NC2CCC(C)CC2)C1 (stereo not shown) | 6.05
CC(C)[C@H](CN(N=O)[C@@H](Cc1ccccc1)CN(C)N=O)N(CCc1ccccc1)N=O.[Na+] | -0.676

SMILES | hERG current change (%, negative = inhibition) at 10uM [%]
CCOC(=O)C1=C(CN2CCN(C(=O)c3ccco3)CC2)NC(=O)NC1c1ccc(OC)cc1 (stereo not shown) | -64.9
Cc1ncc(CN2CCCC(C(=O)c3cccc(Cl)c3)C2)s1 (stereo not shown) | -13.6
O=c1ccn(Cc2ccc(F)cc2)c2ccnc(C(F)(F)F)c12 | -25.9
O=C(Cc1ccccc1)Nc1ccccc1N1CCCC1 | 9.76
O=c1[nH]c2ccccc2cc1CN(Cc1cccnc1)S(=O)(=O)c1ccc(Cl)cc1 | -56.2
O=c1cc(Cc2nnc(SCc3ccccc3)n2-c2ccc(Cl)cc2)[nH]c(=O)[nH]1 | 0.593
CS(=O)(=O)N(CC(=O)Nc1ccccc1C(=O)N1CCCC1)c1cccc([N+](=O)[O-])c1 | -13.2
CCc1ccc(CNC(=O)C2CCN(c3nnc(C)c4c(C)n(-c5ccc(C)cc5)nc34)CC2)cc1 | -1.17
CC1CCc2c(sc3ncnc(NCCN4CCOCC4)c23)C1 (stereo not shown) | -54.6
COc1ccc(S(=O)(=O)N2CCc3ccccc32)cc1C(=O)N1CCN(C=O)CC1 | -2.51
Cc1cc(C)cc(NC(=O)CCCn2nc(C)c3c(C)n(-c4ccccc4)nc3c2=O)c1 | -4.07
Cc1ccc(-c2nnc3sc(-c4ccncc4)nn23)cc1 | -41.4
COc1ccc(OC)c(/C=C/C(=O)OCC(=O)Nc2ccc3c(c2)OCCO3)c1 | 15.9
CC1CCc2c(sc3nc(C4CC4)nc(N4CCN(C(=O)c5ccco5)CC4)c23)C1 (stereo not shown) | -19.2
CCc1ccc(NC(=O)NCC2CCN(c3ccc(OC)cc3)C2)cc1 (stereo not shown) | -6.79
CCOC(=O)N1CCC(NC(=O)CCC(=O)N2CCOc3ccccc32)CC1 | 8.3
CN1C(=O)c2ccccc2C(C(=O)O)C1c1cccc(F)c1 (stereo not shown) | 0.483
COc1cccc2cc(C(=O)N3CCN(C(=O)c4ccccc4)CC3)c(=O)oc12 | 7.71
CC(C)CNC(=O)c1c(N)n(Cc2ccco2)c2nc3ccccc3nc12 | -14.1
CC(C)(C)n1nnnc1C(c1cccc(C#N)c1)N1CCCCCC1 (stereo not shown) | -4.75
COc1ccc(Cc2noc(CN3CCC(c4ccncc4)CC3)n2)cc1OC | -20
O=c1c2ccccc2c(=O)n(Cc2ccccc2)n1Cc1ccccc1 | 16.8
